Measurements as given in the supplement of paper PMC12632987.
In all, about 4,500 sequences were measured (“median log2 fold change of GCK-ALFA target abundance (FLAG IP / Myc IP barcode read proportion)”: median about 0.078, lowest 2% from about -0.6 on). This is one part of a sample in which the lowest values are shown more often than they occur.

B1: GBRAP_52_5904 (protein)
chain: MREELRAQVEEMLALVRAGDLEGARALAREIAETLNDEELRLLIEEVAALVREAPLEELPAWWRLAEIMAEAFEEAGKDEVLADDLLAATAAAIHERLQR
B2: GBRAP_184_5166 (protein)
chain: MIKEFEIKIENVEEAKEKIEEIKKEVEGLKAELYVIVETKELTVEIAKAILEGLKEMKEKGYVTSITVEFTGKIDEETLDVAVKLADEAGVKLVIAIDEE
B3: GBRAP_139_3707 (protein)
chain: SALEELIAEARRLTREMREDPEAALEALVELLLSVSEEELEVLVEAIAEELSRLPLDEAEELADRLLELVEERFKDEDKIDIVEAVLNGALARKAAEEEA
B4: GBRAP_128_3416 (protein)
chain: ADAALVAKAKELLEKMKTADAATAAALADEIAALIAAADLETAEAIAEVIEEELPKLTAEQLDILADALRAALPAASPEKAEILAGVLVDALNEAEEKEE
B5: GBRAP_26_5474 (protein)
chain: VEEEVEAALKEMEKLLKELLDPETAAAATASAFTIVEEAVEEMKKNAKDKEKLKKAAEKAVKEIAADLETLGVDADTRAKIVAKAKAELEKIVKAIEKEA
B6: GBRAP_160_4004 (protein)
chain: SEKIEKLIKEIEELVEETIEWMEGLSPEERLTLVRGTVGEIIQLAIESEEVSDESEEKIAELGDETIERVEENKDASLEVWKEILEEFLEKVKKILKEDE
B7: GBRAP_137_3676 (protein)
chain: SKVEIEIKEEDGLVEITVTVYDPEKAEETEEKLLDIAHEVGALAVAIKRNEDGSLEITIVVPEEKGEEAEKKVLELAKEYDEVIIKKEKDGKTEEEVIKK
B8: GBRAP_35_5582 (protein)
chain: DDVEIILETARDFAEAAIEALKGDDLEEAIRMTEAFVRAAELAIEDLKNDLEALKELAKLLEEVLKAAKEYASDNPEMQKNIERLEELLKRAKELAKKVE
B9: GBRAP_166_4971 (protein)
chain: MQEELVEEFKKYIDELAEKMKTANHEEKLELLAEAAEKLKELIEKGLSDEDLKELIEYLIKKAKEVGISTSEVYGALTIIADLNEEQIDILEEAIKKVEK
B10: GBRAP_106_2558 (protein)
chain: SKKETAEKIYKEMLEEAKKEIAEHEAWLAKHRSQLTPEEIRAINQYLRDYLVAKLLRKMIEAGIITKEEAKEILEEVRKRKDLDPLEALEYAGKLVLEKI
B11: GBRAP_78_6731 (protein)
chain: ELEKLLEEAIKVASEAAKLAVKQASNEVIAEIVEALSHLEEALELVEEGGEKEEILEELEKALEHLKEALKLLPESLTEIKKLLEEAIKLVEEAIKEVKK
B12: GBRAP_78_6654 (protein)
chain: EVEELIDKAMEHLDKAAKLTKKLDEESRNELLDLLVEAASHILLSEENGFDLEELKEALEYLKKALEYAKSLNTPVAKEIAEELEKAIEYLEKAIKLLEE
B13: GBRAP_52_6036 (protein)
chain: SRERMRRLAQEIVDLAKAGDLEGARALAREAVETLSEEELRLLGEELARLAREAAPEDLDAIMEVAFILADALVEGGYDEVLADDLLARVAAAAVENLQA
B14: GBRAP_52_6031 (protein)
chain: SRERMRALARELIDLVLAGRDDEARALAEELVATLSEEELRLLGEELARLTREAAPEDLDAYMRAAEIVADALEAAGYDEVLADDLLARVAAAAVENLAR
B15: GBRAP_196_5416 (protein)
chain: KYLEEIKELEKESEEEVKDIELSDWTIVVNFTPENLEEEAEKTAEIAKDLGNPEIVIVHDGTLEEMLEALKLLREKLKEKGVVSKISVDSRAREEAEEKA
B16: GBRAP_84_7000 (protein)
chain: MREEEIEKLVDYLAENSSLELLKKLYVYLLLKNDNKGATRLLSYLLEKDPEAAAEALDKATEAALEEKEEEVKKELLELAKKEGEEIYKKVKKLIELLEE
B17: GBRAP_160_4655 (protein)
chain: SAELEELLEKIREIFEEALEMMKGETHEQRVAIARVMKGDVILLLEESPSVSDETVDEVDEVMDELVETIEENPDWTDEEIEEKIDEALEEIEEILEEDF
B18: GBRAP_11_2732 (protein)
chain: KKEKLEEIRELAERLAELLQRLIEEGPEDEELRREAEEQLRKLEELVKEYGDEDLKKLVEIIREEWERAQEDPETAVEHLRNALAAARVLAGQVLLEIEE
B19: GBRAP_128_3559 (protein)
chain: SVEERVEKAKELLEKIKNSDVEEARKYAEELAKLLEEADEESLEAIVETILERLPELSVEHLDVLADVFRERIPEADPRTAEALAEIQVEALNEAEEKEE
B20: GBRAP_128_3586 (protein)
chain: SVEAVRAETRALMAAMKTADDATAKALATELAARFTTLSLEEAEAAAEVIEEELPGLSAEHLDILADALRAALPAMTPEKAELAADVLVAALNEAEEKDE
B21: GBRAP_166_4874 (protein)
chain: GLEELLEKARKEIRELLKKASEADDEERVELYIEIGEIIEELREAGAPKEAILELVREALKEAKELGLDVRLLAGIIINVTDFDEEEIDELDKIVEEVLK
B22: GBRAP_11_2667 (protein)
chain: KKEVYKKAAELAKELAKTVKKLIEEGIDNEELIKKAEELLKELKELAKKELDKASQKEVEVLEEIWKEAKEDKENSLKYWELLLAGARVLEGNFLLEYDE
B23: GBRAP_160_4272 (protein)
chain: SPEREELIEDIEEDREEILELVDKISPEEVRNFAVTSLGSHLLEAIDLGLVTDEQEDELMEIVDELEKELKEAENASKEEIKKIITEHYDKAIEILKKAK
B24: GBRAP_166_4873 (protein)
chain: HMEELLKKAEKEIEKLLKEASEADEEEQVELYIEIGEIIEELKEAGASLEDILELIERTLKEAKKLGLDVKKLAGIIINVTDFNEEEIDKIDEIVEKVLK
B25: GBRAP_14_3780 (protein)
chain: MEKIEEIIREKAEEIIELLTEIAPEKAEEITEIVEEVVERTIARIKETGNAEEAAEEGRDELLARIAELTADLPAETRARMLAVVAVEFGQAILEIEELL
B26: GBRAP_125_2986 (protein)
chain: EEEELLEDLREIFKALGLSEEDAEEAVKLAREFSLKQTLYALMAALGAEEVADAVAKLTEEQAKEVVKEASEYIKKNPNITPEEVVELLLELAKKQLAKA
B27: GBRAP_78_6666 (protein)
chain: ELEKIIDETLELLTEVIRASKSLPPEVQEAVLDEAVEAATELEEIEEEGPNLEELEEAIKHLEKLLELLEKNKSPELEPLIEKLKKQIEKLKKAKEELEK
B28: GBRAP_95_7066 (protein)
chain: EEDREIAEDLIDTAEDLVEIGLYEQAARAAKAAVEVLKEIGETGELALRAAEVLVKVAEATGDEEAAEAAKEVLERIREAGGDEERIKELEKRLEEAKKK
B29: GBRAP_184_5265 (protein)
chain: KVLERTIKAENVEELIAKMEEVRKEALATGADVIILLEVEKLTKEMIDALFAQLKALRDAGYKGKITVGIDADLTEEMIDYVIKKADEAGVNVVLAISEE

molecular target: GABARAP, O95166; assay: median log2 fold change of GCK-ALFA target abundance (FLAG IP / Myc IP barcode read proportion) (log2 ratio); each designed protein is fused to an ALFA-tag nanobody in HEK293 cells to bring the named protein to FLAG-tagged glucokinase (GCK); Myc marks an untargeted standard; higher = target protein stabilised (more abundant); settings: target protein: 3xFLAG-MCP-GCK-ALFA reporter; HEK293 landing pad (RPLP)
How it was run: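 Sequencing of reverse-transcribed, amplified circular RNA barcodes from anti-FLAG and anti-Myc immunoprecipitates provided the readout for an ALFA-nanobody-fused binder library recombined into HEK293 landing-pad cells. Those cells were induced with 2 μg mL^−1 doxycycline, transfected with a plasmid expressing a FLAG-tagged target and a Myc-tagged standard, and lysed after 48 h. Target abundance is the per-binder median log2 ratio of FLAG to Myc barcode read proportions. Only barcodes at a proportion of ≥10^−7 in both replicates and binders with ≥3 barcodes per replicate were kept, with a 10^−6 pseudocount added before the two replicates were pooled.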

Chain of GABARAP, O95166 (O95166 whole entry, the tested form may be a part): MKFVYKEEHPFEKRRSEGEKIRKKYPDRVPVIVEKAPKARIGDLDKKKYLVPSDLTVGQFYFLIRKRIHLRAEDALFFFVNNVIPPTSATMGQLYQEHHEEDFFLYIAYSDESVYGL

First: B1
Second: B2
The “median log2 fold change” value of the first is lower: -0.644 for the first, 0.0333 for the second.

Compared with B3, B4 is higher in “median log2 fold change” value: -0.0884 for the first, 0.247 for the second.

First: B5
Second: B6
The “median log2 fold change” value of the first is higher: 0.241 for the first, -0.827 for the second.

B7 and B8 are within 0.2 log units of each other in “median log2 fold change” value: 0.249 for the first, 0.182 for the second.

Going from B9 to B10, the “median log2 fold change” value falls from -0.0848 to -0.711.

B11 and B12 are within 0.2 log units of each other in “median log2 fold change” value: 0.0787 for the first, 0.0422 for the second.

Compared with B13, B14 is higher in “median log2 fold change” value: -0.791 for the first, -0.202 for the second.

Compared with B15, B16 is lower in “median log2 fold change” value: 0.451 for the first, 0.0601 for the second.

First: B17
Second: B18
The “median log2 fold change” value of the first is lower: -0.612 for the first, 0.303 for the second.

Going from B19 to B20, the “median log2 fold change” value rises from 0.095 to 0.296.

B21 and B22 are within 0.2 log units of each other in “median log2 fold change” value: 0.0131 for the first, -0.102 for the second.

Compared with B23, B24 is lower in “median log2 fold change” value: 0.239 for the first, -0.298 for the second.

First: B25
Second: B26
The “median log2 fold change” value of the first is higher: -0.0168 for the first, -0.643 for the second.

B27 and B28 are within 0.2 log units of each other in “median log2 fold change” value: 0.274 for the first, 0.142 for the second.

In the case of B29, the “median log2 fold change” value is reported as -0.0191.
